Assay results from PubChem BioAssay AID1159580 (chemical genetic matrix, 2015).
Out of some 5,500 compounds screened, about 2,000 (36%) were called active. Another 18% or so got no clear call; they are omitted. Cut-off read from the data, not from the text of the source: active = normalized growth mostly below about 0.91 (no sharp cut-off); inconclusive = no clear call, values can overlap the other calls; inactive = mostly above about 0.92. Some of the results follow.

Test: chemical genetic growth profiling, strain panel (AID 1159580);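 note: tested at 20 µM; growth read once vehicle control cultures reached saturation at 30 °C; 1 = growth at the plate median or of vehicle wells; lower values mean less growth of the strain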
Details: S. cerevisiae deletion strains, growth OD

Measured: normalized growth

COc1ccc2oc(-c3ccccc3OC)cc(=O)c2c1
inactive: locus YHR030C, strain SLT2, stronger effect = lower value 0.875 | locus YHR079C, strain IRE1, stronger effect = lower value 0.911 | locus YJL095W, strain BCK1, stronger effect = lower value 0.889 | locus YJR066W, strain TOR1, stronger effect = lower value 0.851 | locus YLR113W, strain HOG1, stronger effect = lower value 0.966 | locus YNL183C, strain NPR1, stronger effect = lower value 0.883 | locus YOR231W, strain MKK1, stronger effect = lower value 0.91 | locus YPL256C, strain CLN2, stronger effect = lower value 0.936

O=c1cc(-c2cccc(O)c2)oc2ccc(O)cc12
inactive: locus YAL021C, strain ccr4, stronger effect = lower value 0.959 | locus YAL026C, strain drs2, stronger effect = lower value 0.946 | locus YAL030W, strain snc1, stronger effect = lower value 0.957 | locus YBL061C, strain skt5, stronger effect = lower value 0.952 | locus YBR009C, strain hhf1, stronger effect = lower value 0.934 | locus YBR023C, strain chs3, stronger effect = lower value 0.947 | locus YBR171W, strain sec66, stronger effect = lower value 0.956 | locus YBR231C, strain swc5, stronger effect = lower value 0.939 | locus YBR279W, strain paf1, stronger effect = lower value 0.962 | locus YCL011C, strain gbp2, stronger effect = lower value 0.933 | locus YCL016C, strain dcc1, stronger effect = lower value 0.952 | locus YCL061C, strain MRC1, stronger effect = lower value 0.949 | locus YCL069W, strain vba3, stronger effect = lower value 0.969 | locus YCR088W, strain abp1, stronger effect = lower value 0.962 | locus YDL005C, strain med2, stronger effect = lower value 0.951 | locus YDL040C, strain nat1, stronger effect = lower value 0.971 | locus YDR001C, strain nth1, stronger effect = lower value 0.943 | locus YDR069C, strain doa4, stronger effect = lower value 0.946 | locus YDR159W, strain sac3, stronger effect = lower value 0.975 | locus YDR195W, strain ref2 1.06 | locus YDR297W, strain sur2, stronger effect = lower value 0.953 | locus YDR334W, strain swr1, stronger effect = lower value 0.924 | locus YDR335W, strain msn5, stronger effect = lower value 0.938 | locus YDR392W, strain spt3, stronger effect = lower value 0.873 | locus YEL003W, strain gim4, stronger effect = lower value 0.943 | locus YEL037C, strain rad23, stronger effect = lower value 0.964 | locus YEL061C, strain CIN8 (second series), stronger effect = lower value 0.951 | locus YER015W, strain faa2, stronger effect = lower value 0.936 | locus YER016W, strain bim1, stronger effect = lower value 0.944 | locus YER111C, strain swi4, stronger effect = lower value 0.956 | locus YER155C, strain BEM2 (second series), stronger effect = lower value 0.925 | locus YFR010W, strain ubp6, stronger effect = lower value 0.962 | locus YGL167C, strain pmr1, stronger effect = lower value 0.942 | locus YGL173C, strain kem1, stronger effect = lower value 0.941 | locus YGL227W, strain vid30, stronger effect = lower value 0.953 | locus YGL240W, strain doc1, stronger effect = lower value 0.91 | locus YGL253W, strain hxk2, stronger effect = lower value 0.952 | locus YHR013C, strain ard1, stronger effect = lower value 0.953 | locus YHR027C, strain rpn1, stronger effect = lower value 0.955 | locus YHR142W, strain chs7, stronger effect = lower value 0.885 | locus YJL092W, strain hpr5, stronger effect = lower value 0.953 | locus YJL095W, strain BCK1 (second series), stronger effect = lower value 0.942 | locus YJL115W, strain asf1, stronger effect = lower value 0.947 | locus YJL129C, strain trk1, stronger effect = lower value 0.903 | locus YJL154C, strain vps35, stronger effect = lower value 0.962 | locus YJL164C, strain tpk1, stronger effect = lower value 0.947 | locus YJL166W, strain qcr8, stronger effect = lower value 0.95 | locus YJL187C, strain SWE1, stronger effect = lower value 0.936 | locus YKL160W, strain elf1, stronger effect = lower value 0.936 | locus YKR026C, strain gcn3, stronger effect = lower value 0.948 | locus YKR091W, strain srl3, stronger effect = lower value 0.952 | locus YLL001W, strain dnm1, stronger effect = lower value 0.945 | locus YLL026W, stronger effect = lower value 0.947 | locus YLL041C, strain sdh2, stronger effect = lower value 0.951 | locus YLR027C, strain aat2, stronger effect = lower value 0.938 | locus YLR258W, strain gsy2, stronger effect = lower value 0.939 | locus YLR320W, strain mms22, stronger effect = lower value 0.923 | locus YLR342W, strain FKS1, stronger effect = lower value 0.983 | locus YLR357W, strain rsc2, stronger effect = lower value 0.906 | locus YLR370C, strain arc18, stronger effect = lower value 0.933 | locus YLR384C, strain iki3, stronger effect = lower value 0.951 | locus YML120C, strain ndi1, stronger effect = lower value 0.952 | locus YMR058W, strain fet3, stronger effect = lower value 0.942 | locus YMR125W, strain sto1, stronger effect = lower value 0.959 | locus YMR129W, stronger effect = lower value 0.983 | locus YMR205C, strain PFK2, stronger effect = lower value 0.944 | locus YMR231W, strain pep5, stronger effect = lower value 0.958 | locus YNL071W, strain lat1, stronger effect = lower value 0.958 | locus YNL209W, strain ssb2, stronger effect = lower value 0.945 | locus YNL248C, strain rpa49, stronger effect = lower value 0.931 | locus YNL322C, strain KRE1 (second series), stronger effect = lower value 0.958 | locus YNR049C, strain mso1, stronger effect = lower value 0.942 | locus YOR001W, strain rrp6, stronger effect = lower value 0.948 | locus YOR070C, strain gyp1, stronger effect = lower value 0.964 | locus YOR080W, strain dia2, stronger effect = lower value 0.93 | locus YOR083W, strain WHI5, stronger effect = lower value 0.928 | locus YOR106W, strain vam3, stronger effect = lower value 0.933 | locus YOR265W, strain rbl2, stronger effect = lower value 0.958 | locus YOR270C, strain vph1, stronger effect = lower value 0.865 | locus YOR290C, strain snf2, stronger effect = lower value 0.893 | locus YPL051W, strain arl3, stronger effect = lower value 0.92 | locus YPL078C, strain atp4, stronger effect = lower value 0.956 | locus YPL240C, strain hsp82, stronger effect = lower value 0.952
active: locus YDR137W, strain rgp1, stronger effect = lower value 0.778 | locus YLR221C, strain rsa3, stronger effect = lower value 0.894 | locus YLR262C, strain YPT6 (second series), stronger effect = lower value 0.804 | locus YPL106C, strain sse1, stronger effect = lower value 0.827
